Where “and” joins values, the source holds several entries; their conditions need not be identical. Equal values may be shown once. Records with an inconclusive call do not appear. More than one record can exist for a structure, and the calls need not agree. Calls of active or inactive are those of the source. Unless noted, calls come from the whole dose curve; as a rule, active = well fitted curve in the direction sought with a large enough effect in the repeat runs; inconclusive = weak or mixed curves; inactive = no such curve, though single readings can be large; an effect the other way counts as inactive or inconclusive.
How the values were obtained:
[1] = qHTS assay to identify small molecule agonists of the RXR signaling pathway - cell viability counter screen (AID 1159529); details: RXR-alpha-bla HEK293T viability, CellTiter-Glo, 16 h; series mostly up to 76.8 µM; note: nearly all actives have a fitted effect of over 50% in size; note: potency is the fitted concentration of half-maximal effect
Method in brief: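 Steps: seed RXR-alpha-UAS-bla HEK 293T cells in assay medium containing 2% charcoal-stripped FBS; incubate 5 hr; add compounds in DMSO; incubate 16 hr at 37 C; after the bla read, add CellTiter-Glo and read luminescence at 30 min.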

[2] = qHTS assay to identify small molecule antagonists of the retinoid acid receptor (RAR) signaling pathway - cell viability counter screen (AID 1159551); details: C3RL4 cells viability, ATP luminescence (CellTiter-Glo), 6 h; series mostly up to 92.4 µM; note: nearly all actives have a fitted effect of over 35% in size; note: potency is the fitted concentration of half-maximal effect
Method in brief: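 Seed C3RL4 cells; next day add compound, then retinol to 1 uM final; incubate 6 h at 37 C; add CellTiter-Glo; read luminescence after 30 min at RT.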

[3] = qHTS assay to identify small molecule antagonists of the retinoic acid receptor (RAR) signaling pathway (AID 1159552; note: nearly all actives have a fitted effect of over 50% in size; note: potency is the fitted concentration of half-maximal effect); details: C3RL4 RARE luciferase reporter, retinol-stimulated, 6 h; series mostly up to 92.4 µM
Method in brief: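 Retinol at 1 uM final stimulated RARE-luciferase expression in C3RL4 cells exposed to test compounds for 6 hr at 37 C. Reduced luminescence, read 30 min after detection reagent, indicated pathway antagonism.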

[4] = qHTS assay to identify small molecule agonists of the retinoic acid receptor (RAR) signaling pathway (AID 1159553); details: C3RL4 RARE luciferase reporter, agonist, 6 h; activation: at 73.3 µM (top of the series) unless noted; note: potency is the fitted concentration of half-maximal effect
Method in brief: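 Activation of retinol signaling was monitored via a RARE luciferase reporter in C3RL4 cells. After 6 hr compound treatment at 37 C, detection reagent was added for 30 min at room temperature before luminescence reading.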

[5] = qHTS assay to identify small molecule antagonists of the estrogen related receptor (ERR) signaling pathway - cell viability counter screen (AID 1224818); details: ERR reporter cell line viability counter screen; series mostly up to 46.1 µM;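 note: viability measured after 17.5 h of compound exposure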
Method in brief: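 In the same ERR cell assay, compound-treated wells (17.5 h, 37 C) were multiplexed with a fluorogenic viability reagent, CellTiter-Fluor, read after 30 min to flag cytotoxic substances.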

[6] = qHTS assay to identify small molecule antagonists of the estrogen related receptor signaling pathway with the pleiotropic PPARgamma coactivator (PGC) cell viability counter screen (AID 1224822); details: ERR/PGC reporter cell line viability counter screen; series mostly up to 46.1 µM
Method in brief: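 Compounds in DMSO, with positive and negative controls, were applied to PGC/ERR cells (2,000/well) and left 17.5 h at 37 C before CellTiter-Fluor detection.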

[7] = qHTS assay to identify small molecule antagonists of the estrogen related receptor (ERR) signaling pathway (AID 1224819;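 note: luminescence from an ERR-driven luciferase reporter measured with One-Glo reagent; nearly all actives have a fitted effect of over 50% in size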); details: ERR reporter cell line, luciferase inhibition; series mostly up to 46.1 µM
Method in brief: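 qHTS in ERR cells, 2,000/well, 1536 format. Cpd (DMSO) added after 6 h settle, 18 h 37 C. One-Glo luminescence, 30 min RT.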

[8] = qHTS assay to identify small molecule agonists of the estrogen related receptor (ERR) signaling pathway (AID 1224820); details: ERR reporter cell line, luciferase agonist mode; series mostly up to 46.1 µM
Method in brief: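 ERR reporter cells (NTP line) plated 2,000/well, incubated 6 h at 37 C/5% CO2, then pinned with compounds in DMSO and held 18 h at 37 C. One-Glo added; luminescence read after 30 min at room temperature.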

[9] = test system: estrogen-related receptor alpha (ERRalpha) with PGC-1alpha coactivator, human; assay: qHTS assay to identify small molecule antagonists of the estrogen related receptor signaling pathway with the pleiotropic PPARgamma coactivator (PGC) (AID 1224821; calls by dose curve;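 note: lower luminescence signal means antagonism of PGC/ERR signalling; nearly all actives have a fitted effect of over 50% in size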); details: ERR/PGC reporter cell line, luciferase, antagonist mode; series mostly up to 46.1 µM
Method in brief: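 Cells engineered for PGC/ERR signalling (line from NTP) were plated 6 h at 37 C/5% CO2, then exposed to DMSO-dissolved compound for 18 h at 37 C. Luciferase activity was read by One-Glo luminescence after 30 min at room temperature.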

[10] = qHTS assay to identify small molecule agonists of the estrogen related receptor signaling pathway with the pleiotropic PPARgamma coactivator (PGC) (AID 1224823); details: ERR/PGC reporter cell line, luciferase agonist mode; series mostly up to 46.1 µM
Method in brief: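 PGC/ERR reporter cells were seeded, rested 6 h at 37 C/5% CO2, then exposed to compounds in DMSO by pin transfer for 18 h at 37 C. Luciferase activity was read as luminescence after One-Glo reagent and 30 min at room temperature.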

Measured: Potency

Oc1ccc(Cl)cc1Cc1ccccc1
27.6 µM (active) and inactive: [3]
active: [1] 49 µM and 24.8 µM
55.1 µM (active) and inactive: [2]
inactive: [4] | [5] | [6]

COc1ccc(O)c(C(C)(C)C)c1
inactive: [1] | [2] | [3] | [4]

O=C1Nc2ccc(Cl)cc2C(c2ccccc2)=NC1O (centres undefined)
inactive: [1] | [2] | [3] | [4]

O=[N+]([O-])c1ccc(Cl)c([N+](=O)[O-])c1
active: [1] 24.9 µM and 24.5 µM | [3] 13.9 µM and 12.2 µM

O=[N+]([O-])/N=C1\NCCN1Cc1ccc(Cl)nc1
inactive: [1] | [2] | [3] | [4]

C[N+](C)(C)CC(=O)O
inactive: [1] | [2] | [5] | [6]

COP(=S)(OC)Oc1ccc(S(=O)(=O)N(C)C)cc1
inactive: [1] | [2] | [3] | [4]

O=[N+]([O-])c1ccc(Nc2ccccc2)cc1
inactive: [2] | [3] | [4]

OCCOCCO
inactive: [1] | [2] | [3] | [4]

NN=C(N)N
inactive: [1] | [2] | [5] | [6]

CS(=O)(=O)NC(=O)c1cc(Oc2ccc(C(F)(F)F)cc2Cl)ccc1[N+](=O)[O-]
inactive: [1] | [2] | [3] | [4]

NC(=O)CN1CCCC1=O
inactive: [1] | [2] | [3] | [5] | [7] | [8] | [9] | [6] | [10]

CC1(C)Cc2cccc(O)c2O1
inactive: [1] | [2] | [3] | [4]

C=CC(=O)OCC(CC)(COC(=O)C=C)COC(=O)C=C
inactive: [2]
active: [1] 15.9 µM and 21.9 µM | [3] 8.87 µM and 15.4 µM | [4] 2.23 µM

CC(C)(O)C#N
inactive: [1] | [2] | [3] | [4]

O=NN(c1ccccc1)c1ccccc1
inactive: [1] | [2] | [3] | [4]

CCC1(c2ccc(N)cc2)CCC(=O)NC1=O (centres undefined)
inactive: [1] | [2] | [5] | [7] | [8] | [9] | [6] | [10]

C=C(C)C#N
inactive: [1] | [2] | [3] | [4]

c1ccc2c(c1)Nc1ccccc1S2
inactive: [1] | [2] | [3] | [4] | [5] | [7] | [8] | [9] | [6] | [10]

CCCCOC(=O)COC(=O)c1ccccc1C(=O)OCCCC
inactive: [1] | [2] | [3] | [4]

O=C1CCCO1
inactive: [1] | [2] | [3] | [4]

C=CC(Cl)CCl (centres undefined)
inactive: [1] | [2] | [3] | [4]

CCCCCCCCCC(CC)c1ccc(S(=O)(=O)O)cc1 (centres undefined)
inactive: [2] | [5] | [6]

C[C@]12CCC(=O)C=C1CC[C@@H]1[C@@H]2CC[C@@]2(C)[C@H]1CC[C@]2(C)O
active: [3] 43.6 µM
inactive: [1] | [2] | [4] | [5] | [6]

ClC(Cl)(Cl)Br
inactive: [1] | [2] | [3] | [4]

O=S(=O)(O)C(F)(F)C(F)(F)C(F)(F)C(F)(F)C(F)(F)C(F)(F)C(F)(F)C(F)(F)F
inactive: [2] | [5] | [7] | [8] | [9] | [6] | [10]
inactive and 19.5 µM (active): [1]

CC1(C)C(C(=O)OC(C#N)c2cccc(Oc3ccccc3)c2)C1(C)C (centres undefined)
inactive: [1] | [2] | [3] | [4]

N#Cc1nn(-c2c(Cl)cc(C(F)(F)F)cc2Cl)c(N)c1S(=O)C(F)(F)F (centres undefined)
inactive: [1] | [2] | [4]

CC(C)CON=O
inactive: [1] | [2] | [3] | [4]

O=C(O)c1nn(Cc2ccc(Cl)cc2Cl)c2ccccc12
inactive: [1] | [2] | [3] | [4] | [5] | [7] | [8] | [9] | [6] | [10]

Reference: PubChem BioAssay (Tox21)
